# Experimental data as given in publication PMC5540273 (PLoS ONE, 2017).
# System: PRKCQ
# Details: concentration: 1 μM, replicates: in singlicate; n = 1
# 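Note: KINOMEscan kinase panel screen.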
row,Structure (SMILES),%Inh
1,Cc1ccc(-c2nc(Nc3ccncc3)c3ccccc3n2)s1 [GSK189015],29%
2,CC(C)c1cc(-c2ccc3c(N)n[nH]c3c2)nc(N)n1 [GSK2250882],6%
3,CC(=O)c1cccc(NC(=O)NC2CCN(c3ccnc(Nc4ccc(F)cc4)n3)C2)c1 (centres unmarked) [GSK1379710],27%
4,Cc1ccccc1Cn1ccn2c(=O)cc(N3CCOCC3)nc12 [GSK2269905],0%
5,CNc1nc(-c2ccc3c(N)n[nH]c3c2)cc(N2C[C@@H](C(=O)Nc3ccccc3)CC[C@H]2C)n1 [GSK2298859],0%
6,Fc1ccc(-c2nc[nH]c2-c2ccncc2)cc1 [SB-217360],0%
7,Cc1cccc2c(-c3ccncn3)c(-c3ccc(F)cc3)nn12 [GW515532],9%
8,COc1ccc(Nc2nccc(NCCNC(=O)Nc3cc(C)ccc3C)n2)cc1 [GSK1379899],0%
9,CS(=O)(=O)CCNCc1nc(-c2ccc3ncnc(Nc4ccc(OCc5ccccc5)c(Cl)c4)c3c2)cs1.Cl [GW582764],3%
10,NS(=O)(=O)c1cccc(N/C=C2\C(=O)Nc3ccc(S(=O)(=O)Cc4c(Cl)cccc4Cl)cc32)c1 [GSK398099],0%
11,CC(=O)c1c(C)c2cnc(Nc3ccn(C)n3)nc2n(C2CCCC2)c1=O,0%
12,Cn1cncc1-c1cc2c(Nc3ccc(OCc4ccccc4)cc3)ncnc2cn1 [GW281179],0%
13,COc1ccc(CSc2nnc(-c3ccc4c(c3)CCO4)o2)cc1,0%
14,CN1c2ccc(-c3ccc(C(N)=O)cc3)cc2-c2[nH]ncc2S1(=O)=O,5%
15,CC(C)c1ccc(O)cc1Nc1ccnc2ccc(C(F)(F)F)cc12 [GW482059],0%
16,O=C(Nc1n[nH]c2nc(-c3cccs3)c(Br)cc12)C1CCCC1 [SB-743341],32%
17,CS(=O)(=O)CCNCc1nc(-c2ccc3ncnc(Nc4ccc5c(cnn5Cc5ccccc5)c4)c3c2)cs1.Cl.Cl [GW569716],0%
18,Cl.Cl.Cl.N#Cc1ccc(CCNc2nccc(-c3cccc(CN4CCNCC4)c3)n2)cc1 [GSK2137462],5%
19,Fc1ccc(-c2nn3cccc(F)c3c2-c2ccncc2)cc1 [GW475620],14%
20,COc1ccc(CSc2nnc(-c3ccc4ncsc4c3)o2)cc1C(F)(F)F,10%
21,Cc1ccc(NC(=O)Nc2ccccc2F)cc1-c1ccc(C(=O)Nc2ccncc2)cc1 [GSK1398477],19%
22,O=C1NC(=O)C(c2ccc(Cl)cc2)=C1Nc1cccc(Cl)c1 [SB-317651],11%
23,CNc1nc(-c2ccc3c(N)n[nH]c3c2)cc(N2C[C@@H](C(=O)NC3CCCCC3)OC[C@H]2C)n1 [GSK2375584],0%

# System: PRKD1
# Details: concentration: 1 μM, replicates: in singlicate; n = 1
row,Structure (SMILES),%Inh
1,COc1ccc(Nc2nccc(N3CCC(NC(=O)C(C)c4ccc(Cl)cc4)CC3)n2)cc1 (centres unmarked) [GSK1379812],0%
2,CC(=O)c1c(C)c2cnc(Nc3ccc(N4CCNCC4)cn3)nc2n(C2CCCC2)c1=O,0%
3,Nc1nccc(-c2c(-c3ccc(F)cc3)ncn2C2CCN(Cc3ccccc3)CC2)n1 [SB-219980],0%
4,Fc1ccc(-c2nc3n(c2-c2ccncc2)CCS3)cc1 [GI98581],0%
5,COc1cccc(CNC(=O)NC2CCN(c3ccnc(Nc4ccc(F)cc4)n3)C2)c1 (centres unmarked) [GSK1379723],0%
6,c1ccc(-c2ccnc3[nH]ccc23)cc1 [SB-693578],0%
7,Cc1ccc(NC(=O)c2ccc(Cl)cc2)cc1-c1ccc(C(=O)Nc2ccncc2)cc1 [GSK1398467],0%
8,CNCc1ccc2nc(NC(=O)c3ccc(C(C)(C)C)cc3)cn2c1,30%
9,COc1ccc(-c2coc3ccc(-c4nnc(C)o4)cc23)cc1,20%
10,O=C(Nc1n[nH]c2nc(-c3ccco3)c(Br)cc12)C1CCN(Cc2ccccc2)C1.O=C(O)[C@H](O)[C@@H](O)C(=O)O (centres unmarked) [SB-742034],14%
11,Cc1c(Cn2c(C)c(C)n3c(=O)cc(N4CCOCC4)nc23)cccc1C(F)(F)F [GSK2328680],0%
12,COC(=O)C(NC(=O)NC1CCN(c2ccnc(Nc3ccc(F)cc3)n2)C1)c1ccccc1 (centres unmarked) [GSK1379712],0%
13,Cc1ccc(NC(=O)Nc2ccc(Cl)cc2)cc1-c1ccc(C(=O)Nc2ccncc2)cc1 [GSK1398472],0%
14,Cc1ccc(-c2nc(Nc3ccncc3)c3ccccc3n2)s1 [GSK189015],18%
15,CC(C)c1cc(-c2ccc3c(N)n[nH]c3c2)nc(N)n1 [GSK2250882],0%
16,CC(=O)c1cccc(NC(=O)NC2CCN(c3ccnc(Nc4ccc(F)cc4)n3)C2)c1 (centres unmarked) [GSK1379710],0%
17,Cc1ccccc1Cn1ccn2c(=O)cc(N3CCOCC3)nc12 [GSK2269905],0%
18,CNc1nc(-c2ccc3c(N)n[nH]c3c2)cc(N2C[C@@H](C(=O)Nc3ccccc3)CC[C@H]2C)n1 [GSK2298859],0%

row,Structure (SMILES),%Inh
1,Fc1ccc(-c2nc[nH]c2-c2ccncc2)cc1 [SB-217360],0%
2,Cc1cccc2c(-c3ccncn3)c(-c3ccc(F)cc3)nn12 [GW515532],3%
3,COc1ccc(Nc2nccc(NCCNC(=O)Nc3cc(C)ccc3C)n2)cc1 [GSK1379899],0%
4,CS(=O)(=O)CCNCc1nc(-c2ccc3ncnc(Nc4ccc(OCc5ccccc5)c(Cl)c4)c3c2)cs1.Cl [GW582764],2%
5,NS(=O)(=O)c1cccc(N/C=C2\C(=O)Nc3ccc(S(=O)(=O)Cc4c(Cl)cccc4Cl)cc32)c1 [GSK398099],0%
6,CC(=O)c1c(C)c2cnc(Nc3ccn(C)n3)nc2n(C2CCCC2)c1=O,0%
7,Cn1cncc1-c1cc2c(Nc3ccc(OCc4ccccc4)cc3)ncnc2cn1 [GW281179],0%
8,COc1ccc(CSc2nnc(-c3ccc4c(c3)CCO4)o2)cc1,0%
9,CN1c2ccc(-c3ccc(C(N)=O)cc3)cc2-c2[nH]ncc2S1(=O)=O,17%
10,CC(C)c1ccc(O)cc1Nc1ccnc2ccc(C(F)(F)F)cc12 [GW482059],0%
11,O=C(Nc1n[nH]c2nc(-c3cccs3)c(Br)cc12)C1CCCC1 [SB-743341],7%
12,CS(=O)(=O)CCNCc1nc(-c2ccc3ncnc(Nc4ccc5c(cnn5Cc5ccccc5)c4)c3c2)cs1.Cl.Cl [GW569716],4%
13,Cl.Cl.Cl.N#Cc1ccc(CCNc2nccc(-c3cccc(CN4CCNCC4)c3)n2)cc1 [GSK2137462],1%
14,Fc1ccc(-c2nn3cccc(F)c3c2-c2ccncc2)cc1 [GW475620],16%
15,COc1ccc(CSc2nnc(-c3ccc4ncsc4c3)o2)cc1C(F)(F)F,17%
16,Cc1ccc(NC(=O)Nc2ccccc2F)cc1-c1ccc(C(=O)Nc2ccncc2)cc1 [GSK1398477],0%
17,O=C1NC(=O)C(c2ccc(Cl)cc2)=C1Nc1cccc(Cl)c1 [SB-317651],38%
18,CNc1nc(-c2ccc3c(N)n[nH]c3c2)cc(N2C[C@@H](C(=O)NC3CCCCC3)OC[C@H]2C)n1 [GSK2375584],13%
